# Measurements from PubChem BioAssay.
# Calls of active or inactive are those of the source.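 The calls were made as follows, unless noted: active = inhibition at or above 50% at 10 µM; inactive = inhibition below 50%.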
# How the values were obtained:
# [1] = inhibitors of TNFa-induced NFkB p65 translocation, primary screen, imaging, HUVEC, MLSMR starter and 10KST1 sets (AID 438;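 active = inhibition above 20% together with a positive visual image hit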;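 also: compound added about 3h40 before a 20 min TNFalpha stimulation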;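 as to inhibition: signal is the nuclear over cytoplasmic p65 intensity ratio per well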); details: HUVEC TNFa-induced p65 nuclear translocation; cell count: measured here: nuclei count (cytotoxicity indicator), at 2.08 µM; inhibition: at 2 µM, stronger effect = higher value, 0% TNFa-plus-vehicle, 100% no-TNFa wells
# [2] = reduction of polyQ htt aggregates in cells – imaging, exon1htt(103Q)mCFP cells, high-content imaging, primary screen (AID 483;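 active = visual image review flags a hit and inhibition of aggregation exceeds 20%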;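 also: compound exposure lasted 3 days before fixation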;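 as to nuclei count: percent of the per-plate median nuclei count of sample wells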); details: exon1htt(103Q)mCFP cell line, aggregate imaging, at 2 µM; inhibition of aggregation: stronger effect = higher value; nuclei count: measured here: cell count, toxicity
# [3] = endothelial E-selectin expression blockers – imaging, HUVEC, immunofluorescence, MLSMR starter and 10KST1 sets, primary screen (AID 487;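 active = visually confirmed hit in the image check and inhibition above 20%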;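 as to inhibition: signal is fraction of cell area covered by stained E-selectin grains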;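 as to nuclei count: 100% = median nuclei count of all wells on the same plate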); details: HUVEC TNFalpha-induced E-selectin immunofluorescence imaging, at 2 µM; inhibition: stronger effect = higher value; nuclei count: measured here: cell number, toxicity
# [4] = biological target: Voltage-gated potassium channel subunit beta-2 (Rattus norvegicus) (UniProt P62483); assay: inhibitors of rat Kvbeta2 reductase activity – biochemical, NADPH fluorescence, primary screen (AID 622;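 active = fluorescence slope higher than the sample average by over 3 SD, cut at about -0.22 in these data, passing the limit was not always enough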;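 also: slope of raw intensity against log time taken from 70 to 1610 s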); details: recombinant KvBeta, 4-cyanobenzaldehyde reduction, at 10 µM, stronger effect = higher value
# Sequence of Voltage-gated potassium channel subunit beta-2 (Rattus norvegicus) (P62483 whole entry, looked up): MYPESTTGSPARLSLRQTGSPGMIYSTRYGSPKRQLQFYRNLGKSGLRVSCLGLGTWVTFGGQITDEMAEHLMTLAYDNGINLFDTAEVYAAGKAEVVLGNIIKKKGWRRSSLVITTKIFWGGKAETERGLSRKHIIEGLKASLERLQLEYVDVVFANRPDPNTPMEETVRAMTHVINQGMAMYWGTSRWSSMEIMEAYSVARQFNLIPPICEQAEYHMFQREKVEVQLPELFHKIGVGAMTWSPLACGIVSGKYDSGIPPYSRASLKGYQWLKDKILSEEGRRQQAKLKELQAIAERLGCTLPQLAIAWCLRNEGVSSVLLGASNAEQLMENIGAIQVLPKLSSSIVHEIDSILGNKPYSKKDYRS
# [5] = biological target: Voltage-gated potassium channel subunit beta-2 (Rattus norvegicus) (UniProt P62483); assay: enhancers of rat Kvbeta2 NADPH turnover – biochemical, NADPH fluorescence, primary screen (AID 623;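 active = NADPH fluorescence slope more negative than the mean of all samples by about 3 SD, 99.7% confidence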;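 also: fluorescence intensity change per second fitted from 20 to 320 s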); details: Recombinant KvBeta, NADPH fluorescence decrease slope, 10 min; at 10 µM; stronger effect = lower value
# [6] = biological target: Alpha-2C adrenergic receptor (Homo sapiens) (UniProt P18825); assay: compounds altering alpha2C-coupled GIRK flux – cell-based, HEK293 alpha2C/GIRK1/2, thallium flux, primary screen (AID 624;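 active = fluorescence slope after compound addition differing from the mean of all screened samples at 99.7% confidence, in either direction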;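 also: slope of fluorescence ratio to pre-addition baseline per second over 15 to 24 s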); details: thallium flux BTC fluorescence, at 10 µM, actives lie on both sides
# Sequence of Alpha-2C adrenergic receptor (Homo sapiens) (P18825 whole entry, looked up): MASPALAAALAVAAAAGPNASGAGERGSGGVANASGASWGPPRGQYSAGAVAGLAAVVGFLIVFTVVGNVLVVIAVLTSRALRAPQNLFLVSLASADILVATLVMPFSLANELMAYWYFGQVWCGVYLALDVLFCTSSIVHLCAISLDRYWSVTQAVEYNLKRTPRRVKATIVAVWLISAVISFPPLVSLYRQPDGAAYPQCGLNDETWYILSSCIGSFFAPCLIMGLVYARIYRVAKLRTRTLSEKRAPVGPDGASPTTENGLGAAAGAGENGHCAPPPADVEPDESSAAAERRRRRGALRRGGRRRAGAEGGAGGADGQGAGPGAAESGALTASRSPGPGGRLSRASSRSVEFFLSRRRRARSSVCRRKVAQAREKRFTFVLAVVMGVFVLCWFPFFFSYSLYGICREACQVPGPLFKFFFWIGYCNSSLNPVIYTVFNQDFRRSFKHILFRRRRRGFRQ
# [7] = blockers of RIG-like receptor reporter activation – cell-based, Sendai virus stimulus, luciferase, 10K MLSCN set, TLR/RLR signaling modifier project, primary screen (AID 602276); details: HEK293 RL24 IRF3 luciferase reporter, at 10 µM, stronger effect = higher value;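 also: firefly luciferase from ISG56 promoter only with Renilla not read in this screen; 0% = Sendai virus plus DMSO and 100% = medium plus DMSO without virus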
# [8] = TLR3 IRF3 reporter activation blockers – cell-based, poly I:C stimulus, luciferase, 10K MLSCN set, primary screen (AID 602277;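 active = inhibition of the reporter signal at or above 50%; inactive = inhibition below 50%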); details: HEK293-TLR3 RL24 IRF3 luciferase reporter, at 10 µM, stronger effect = higher value
Structure (SMILES),cell count [1],inhibition [1],inhibition of aggregation [2],nuclei count [2] [%],inhibition [3],nuclei count [3] [%],fluorescence slope [4],NADPH fluorescence slope [5],slope [6],inhibition [7],inhibition [8]
COc1ccc(OC)c(C(C)NC=O)c1 (centres undefined),438,3% (inactive),14.2% (inactive),108,-56.8% (inactive),108,-0.449 (inactive),1.3e-05 (inactive),0.00556 (inactive),0.449% (inactive),23.1% (inactive)
CCN(CC)CCNC(=O)CCn1c(=S)[nH]c2cc3c(cc2c1=O)OCO3,380,-3% (inactive),-16.9% (inactive),99.9,7.2% (inactive),114,-0.501 (inactive),-2.4e-05 (inactive),0.00645 (inactive),-5.94% (inactive),28.2% (inactive)
O=C(CN(CCc1ccccc1)C(=O)CN1C(=O)COc2ccccc21)NCc1ccco1,571,-2.3% (inactive),-4.1% (inactive),55.5,-12.8% (inactive),97.6,-0.468 (inactive),-3.2e-06 (inactive),0.00696 (inactive),16.4% (inactive),23.2% (inactive)
CC1CCN(C(=O)Cn2cc3c(n2)CCCC3)CC1,931,-1.8% (inactive),-26% (inactive),114,-6.8% (inactive),89.8,-0.612 (inactive),-7.4e-06 (inactive),0.00712 (inactive),-32.6% (inactive),-60.8% (inactive)
CCSc1ccccc1C(=O)Nc1cccc(OC)c1,421,0.8% (inactive),-0.9% (inactive),112,-1.4% (inactive),75,-0.539 (inactive),-8.4e-05 (inactive),0.00513 (inactive),-8.73% (inactive),-15.7% (inactive)
O=S(c1ccsc1)c1ccsc1,444,6.5% (inactive),1.4% (inactive),95.8,13% (inactive),99.8,-0.497 (inactive),-4.1e-05 (inactive),0.00527 (inactive),19.8% (inactive),26.3% (inactive)
COc1cccc(Oc2cnc(N)nc2-c2ccc(OC)cc2O)c1,664,-8.2% (inactive),5.1% (inactive),112,-111% (inactive),87.8,-0.427 (inactive),-5.9e-05 (inactive),0.00372 (inactive),23.8% (inactive),38% (inactive)
COC(=O)C1=C(C)Nc2nnnn2C1c1cccs1 (centres undefined),536,-8.8% (inactive),-0.9% (inactive),107,-19.9% (inactive),62.5,-0.599 (inactive),-6.8e-05 (inactive),0.0058 (inactive),4.45% (inactive),20.5% (inactive)
Cc1nn(-c2ccccc2)c(Cl)c1C(=O)NCC(=O)O,296,3.9% (inactive),-6.8% (inactive),100,-22.6% (inactive),117,-0.399 (inactive),-6.1e-05 (inactive),0.00396 (inactive),11.2% (inactive),25.8% (inactive)
O=C(O)C1C2C=CC(C3CC23)C1C(=O)NCCc1ccccc1 (centres undefined),494,-7.5% (inactive),19.2% (inactive),54,-50% (inactive),104,-0.467 (inactive),-3.5e-05 (inactive),0.00628 (inactive),-3.61% (inactive),11.6% (inactive)
O=S(=O)(c1ccc(Oc2ccc(-c3nnco3)cc2)nc1)N1CCC(Cc2ccccc2)CC1,396,-10.6% (inactive),-26.7% (inactive),102,-1% (inactive),108,-0.508 (inactive),-5e-05 (inactive),0.00554 (inactive),1.05% (inactive),5.84% (inactive)
COCC(=O)Nc1cc(OC)ccc1OC,230,-7% (inactive),8.8% (inactive),87.6,-28.5% (inactive),84.6,-0.501 (inactive),3.1e-05 (inactive),0.0057 (inactive),12.1% (inactive),31% (inactive)
O=C(CSCc1ccccn1)Nc1ccccc1,312,-8% (inactive),21.9% (inactive),95.1,4.8% (inactive),98.8,-0.437 (inactive),-4.9e-05 (inactive),0.00582 (inactive),-30.9% (inactive),-49% (inactive)
CCc1nnc(NC(=O)c2cc3c(s2)CCCCC3)s1,662,4.4% (inactive),4.1% (inactive),131,-89.1% (inactive),108,-0.406 (inactive),-0.000125 (inactive),0.00621 (inactive),-50.8% (inactive),-103% (inactive)
O=C1CN(Cc2ccccc2)C(=NCc2ccco2)S1,446,3.4% (inactive),-5.3% (inactive),99.8,13.6% (inactive),97.4,-0.451 (inactive),-2.2e-05 (inactive),0.00487 (inactive),8.96% (inactive),30.9% (inactive)
Cn1cc(-c2nc3ccccc3[nH]2)c2ccccc21,250,2.1% (inactive),33.7% (inactive),82.6,55.1% (inactive),83.3,-0.416 (inactive),-6e-05 (inactive),0.00369 (inactive),-9.53% (inactive),-51.2% (inactive)
C/C=C/COC(=O)c1[nH]c2c(c1C)C(=O)CC(c1ccc(N(C)C)cc1)C2 (centres undefined),699,1.8% (inactive),14.4% (inactive),79.6,-46.6% (inactive),115,-0.543 (inactive),-2.2e-05 (inactive),0.00679 (inactive),-29.1% (inactive),-68.7% (inactive)
FC(F)(F)c1nnc2sc(-c3cccs3)nn12,382,-4% (inactive),-16.2% (inactive),84.9,-28.5% (inactive),96.5,-0.567 (inactive),-4.5e-05 (inactive),0.00576 (inactive),10.9% (inactive),11.3% (inactive)
CCN(CCO)C(=O)CC(c1ccccc1)c1cc(Br)ccc1O (centres undefined),357,15% (inactive),-0.8% (inactive),102,-31.9% (inactive),102,-0.331 (inactive),-6.1e-05 (inactive),0.00761 (inactive),13.1% (inactive),20.3% (inactive)
